The values below come from PubChem BioAssay (EPA / NIEHS).

Records with an inconclusive call do not appear. Activity calls are given as the source filed them. How the source made its calls, unless noted: active means hit-call score of the fitted dose curve at least 0.9, where 1 is the maximum; inactive means score below 0.9.

The AC50 is the concentration at which the activity in the assay is half-maximal.

Assay [1] concerns the target human Retinoid X Receptor beta (RXRb), RXRB (gene 6257) (UniProt P28702). Put plainly: ATG_RXRb_TRANS: Attagene TRANS-FACTORIAL HepG2 Assay for human Retinoid X Receptor beta (RXRb) (AID 2283013; active means hit-call score of the fitted dose curve at least 0.9, where 1 is the maximum). The method, boiled down:
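Multiplexed TRANS reporter assay in HepG2; 24 h dosing; reporter mRNA by RT-PCR/CE fluorescence; gain-of-signal relative to DMSO.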

Read-out in assay [2]: E-selectin (Homo sapiens) (UniProt P16581)
Put plainly: BSK_3C_Eselectin: BioMAP Diversity Plus: 3C Assay for Eselectin Biomarker Activity (AID 2283015).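 On outcome: cell surface E-selectin protein quantified by ELISA 24 h after dosing.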 The note with it: primary human endothelial cells (HUVEC); actives raise or lower the signal. The method, boiled down: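 Primary human umbilical vein endothelial cells (3C system) were dosed with chemical and cell-surface E-selectin measured by ELISA 24 h later. Bidirectional curve fitting used DMSO as negative control and baseline.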

Read-out in assay [3]: Interleukin-1 alpha (IL1a), IL1A (gene 3552)
Kind of assay: BSK_BE3C_IL1a: BioMAP Diversity Plus: BE3C Assay for Interleukin-1 alpha (IL1a) Biomarker Activity (AID 2283016). Conditions: primary human bronchial epithelial cells; actives raise or lower the signal. The method, boiled down:
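Cultures of primary human bronchial epithelial cells receive test chemical. After 24 h, IL-1a is quantified by ELISA, while parallel wells are fixed in TCA and SRB-stained for total protein. Changes in either direction are fitted relative to DMSO.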

Read-out in assay [4]: Monocyte Chemoattractant Protein-1 (MCP1), CCL2 (gene 6347)
Kind of assay: BSK_3C_MCP1: BioMAP Diversity Plus: 3C Assay for Monocyte Chemoattractant Protein-1 (MCP1) Biomarker Activity (AID 2283017). The note with it: primary human endothelial cells (HUVEC); actives raise or lower the signal. The method, boiled down: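 Primary human umbilical vein endothelial cells (3C system) were exposed to test chemical for 24 h, after which MCP-1 was quantified by ELISA. Activity was fitted bidirectionally against DMSO as negative control and baseline.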

Read-out in assay [5]: Monocyte Chemoattractant Protein-1 (MCP1), CCL2 (gene 6347)
Put plainly: BSK_4H_MCP1: BioMAP Diversity Plus: 4H Assay for Monocyte Chemoattractant Protein-1 (MCP1) Biomarker Activity (AID 2283018). Conditions: primary human endothelial cells (HUVEC); actives raise or lower the signal. The method, boiled down:
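Readout: MCP-1 ELISA on compound-treated HUVEC, sampled 24 h post-dosing. Baseline and negative control DMSO; bidirectional fit. Overt toxicity checked alongside by sulforhodamine B protein staining at time of biomarker measurement.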

Read-out in assay [6]: Human Leukocyte Antigen - DR isotype (HLADR), HLA-DRA (gene 3122)
Put plainly: BSK_3C_HLADR: BioMAP Diversity Plus: 3C Assay for Human Leukocyte Antigen - DR isotype (HLADR) Biomarker Activity (AID 2283019).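 On outcome: ELISA of cell-surface HLA-DR on HUVEC 24 h after dosing.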 Conditions: primary human endothelial cells (HUVEC); actives raise or lower the signal. The method, boiled down:
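Primary human umbilical vein endothelial cells (3C system) were dosed with compound and cell-surface HLA-DR was quantified by ELISA at 24 h. Activity was fitted bidirectionally against DMSO as negative control and baseline.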

For assay [7], the target named is human Thyroid Receptor alpha (THRa1), THRA (gene 7067) (UniProt P10827). Kind of assay: ATG_THRa1_TRANS: Attagene TRANS-FACTORIAL HepG2 Assay for human Thyroid Receptor alpha (THRa1) (AID 2283014; active means hit-call score of the fitted dose curve at least 0.9, where 1 is the maximum). The method, boiled down: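 HepG2 cells transiently transfected with multiplexed GAL4-UAS reporter units for exogenous chimeric THRa1-Gal4; reporter mRNA measured 24 h after dosing by RT-PCR, 6-FAM labelling, HpaI digestion and capillary electrophoresis. Gain-of-signal fitted versus DMSO baseline.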
Sequence of human Thyroid Receptor alpha (THRa1), THRA (gene 7067) (P10827 whole entry, looked up, the tested form may be a part): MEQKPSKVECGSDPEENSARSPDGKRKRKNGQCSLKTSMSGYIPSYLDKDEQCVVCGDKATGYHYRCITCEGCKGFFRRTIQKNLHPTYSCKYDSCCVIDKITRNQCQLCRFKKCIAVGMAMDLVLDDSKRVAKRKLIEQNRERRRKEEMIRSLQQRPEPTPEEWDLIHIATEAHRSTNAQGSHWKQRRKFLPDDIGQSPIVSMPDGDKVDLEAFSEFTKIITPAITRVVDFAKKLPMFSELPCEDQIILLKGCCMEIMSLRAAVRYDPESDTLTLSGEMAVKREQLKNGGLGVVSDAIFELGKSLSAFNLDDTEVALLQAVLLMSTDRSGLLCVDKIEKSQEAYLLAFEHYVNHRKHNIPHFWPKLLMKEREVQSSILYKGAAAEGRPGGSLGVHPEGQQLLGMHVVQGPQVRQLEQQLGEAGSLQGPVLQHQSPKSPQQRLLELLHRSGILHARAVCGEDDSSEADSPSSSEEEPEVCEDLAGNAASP

Sequence of E-selectin (Homo sapiens) (P16581 whole entry, looked up): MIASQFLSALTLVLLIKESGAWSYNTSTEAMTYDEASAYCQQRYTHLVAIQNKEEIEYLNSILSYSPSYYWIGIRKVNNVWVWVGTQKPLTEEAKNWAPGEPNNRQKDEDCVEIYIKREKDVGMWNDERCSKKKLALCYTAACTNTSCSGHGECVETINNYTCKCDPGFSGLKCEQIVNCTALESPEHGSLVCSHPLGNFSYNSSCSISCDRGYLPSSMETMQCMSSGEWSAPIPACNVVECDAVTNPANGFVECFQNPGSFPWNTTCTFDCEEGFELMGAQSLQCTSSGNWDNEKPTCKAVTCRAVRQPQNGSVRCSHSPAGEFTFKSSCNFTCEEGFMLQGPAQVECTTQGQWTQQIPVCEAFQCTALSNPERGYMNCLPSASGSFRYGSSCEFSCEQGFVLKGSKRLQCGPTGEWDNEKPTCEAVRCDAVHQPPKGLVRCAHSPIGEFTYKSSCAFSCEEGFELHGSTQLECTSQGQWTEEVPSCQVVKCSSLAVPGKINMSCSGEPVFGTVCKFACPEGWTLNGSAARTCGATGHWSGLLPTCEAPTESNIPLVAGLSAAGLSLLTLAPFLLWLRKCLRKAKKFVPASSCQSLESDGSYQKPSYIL
Sequence of human Retinoid X Receptor beta (RXRb), RXRB (gene 6257) (P28702 whole entry, looked up): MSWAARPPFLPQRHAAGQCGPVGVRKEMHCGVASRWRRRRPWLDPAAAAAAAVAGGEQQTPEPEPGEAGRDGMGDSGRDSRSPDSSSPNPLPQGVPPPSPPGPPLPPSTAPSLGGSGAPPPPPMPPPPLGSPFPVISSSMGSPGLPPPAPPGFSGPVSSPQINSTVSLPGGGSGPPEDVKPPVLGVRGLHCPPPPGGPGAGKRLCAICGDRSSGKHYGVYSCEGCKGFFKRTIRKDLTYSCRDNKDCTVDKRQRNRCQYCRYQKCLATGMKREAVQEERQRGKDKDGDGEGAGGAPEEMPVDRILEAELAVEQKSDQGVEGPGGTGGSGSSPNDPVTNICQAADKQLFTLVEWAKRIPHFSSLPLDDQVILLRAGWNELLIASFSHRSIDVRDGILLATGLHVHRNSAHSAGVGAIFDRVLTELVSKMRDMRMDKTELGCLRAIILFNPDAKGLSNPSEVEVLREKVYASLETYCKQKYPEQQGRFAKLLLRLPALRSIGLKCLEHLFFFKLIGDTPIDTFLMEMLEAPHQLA

In the case of `CC(C)c1ccc(C(C)C)cc1`, the AC50 in assay [1] is 66.5 µM (active); in assay [2], 36.1 µM (active); in assay [3], 29.1 µM (active); in assay [4], 36.8 µM (active); in assay [5], 29.9 µM (active); in assay [6] it was 34.6 µM (active).

On to `O=C(O)c1ccc([N+](=O)[O-])cc1`, for which the compound was classed as inactive in assay [1], in assay [7], in assay [2], in assay [3], in assay [4] and in assay [5]. The outcome in assay [6] was inactive.

Consider `O=C(COc1ccc(Cl)cc1)N1CCN(Cc2ccc3c(c2)OCO3)CC1`, for which the outcome in assay [1] and in assay [7] was inactive.

With `CCCCCCCCCCC(CO)CCCCCCCC` (stereo not given), the result in assay [7] was inactive.

For `O=S(=O)(O)NC1CCCCC1`, the compound was called inactive in assay [7].

Take `c1ccc(CCCc2ccccn2)cc1`: in assay [7], the outcome was inactive.

`NCCCN1CCOCC1`: the result in assay [1] and in assay [7] was inactive.

Regarding `CC1(C)C(=O)N(Br)C(=O)N1Cl`, the compound was classed as inactive in assay [7].

In the case of `c1ccc2sc(SN(C3CCCCC3)C3CCCCC3)nc2c1`, the outcome in assay [1], in assay [7] and in assay [3] was inactive. Also, the AC50 in assay [2] is 1.78 µM (active); in assay [4], 10.1 µM (active); in assay [5], 4.34 µM (active); in assay [6] it was 10.2 µM (active).

Turning to `O=c1cc(-c2ccccc2)oc2cc(O)cc(O)c12`, the outcome in assay [7] was inactive.

For the compound `CC(C)c1cccc(O)c1`, in assay [7], the call was inactive.
